In PubChem BioAssay (NCI):
This is part of a sample that, as a whole, favours compounds with a hit. Of some 83,000 tested, about 20% had one in any assay.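 Values shown are percent growth following 48 h exposure of cells in 96-well plates to a single concentration of compound; below 10 was considered active.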 Calls of active or inactive are those of the source.

Test system: SK-MEL-28 melanoma
Assay: NCI-60 one-dose screen, 48 h (100 = growth as untreated, 0 = no growth, -100 = all killed)
Conditions: 10 µM unless noted
Procedure: Growth inhibition of the SK-MEL-28 human tumor cell line is measured as a screen for anti-cancer activity. Cells are grown in 96 well plates and exposed to the test compound for 48 hours. Compounds are tested at a single concentration, which is 10^-5 M for most compounds. The reported endpoint is percent growth (GI% or GIPRCNT), where numbers from 0 - 100% represent growth inhibition, and numbers from -100% - 0 represent cell death. For example, a value of 40 represents 60% growth inhibition. A value of 0 means no net growth occurred over the course of the experiment. A value of -40 indicates 40% of cells at the beginning of the experiment died by the end of the experiment. A value of -100 means all cells are dead at the end of the experiment.
NCI-60 Human Tumor Cell Lines Screen was performed using the standard one-dose NCI protocol, which is described in more detail at https://dtp.cancer.gov/discovery_development/nci-60/default.htm.
Compounds with GIPRCNT values below 10 were considered active. Activity score was based on GIPRCNT using the following formula: […]
Score is 0 for GIPRCNT values of 100 or above, 50 for GIPRCNT values of 0, and 100 for GIPRCNT values of -100.

Row | Compound | growth
1 | C#CC#CC#CC#CC#CC#CC#CC#CC[C@H]1OC[C@@H](COC(=O)O[C@@H](C(=O)O[C@H]2C[C@@]3(O)[C@@H](OC(=O)c4ccccc4)[C@@H]4[C@]5(OC(C)=O)CO[C@@H]5C[C@H](O)[C@@]4(C)C(=O)[C@H](OC(C)=O)C(=C2C)C3(C)C)[C@@H](NC(=O)c2ccccc2)c2ccccc2)O1 | 62.8% (inactive)
2 | CNCc1cccc2c1OCCOCCN(C)C(=O)CN(C)S(=O)(=O)c1ccc(cc1)-c1cnc(N)c(n1)C(=O)N2 | -85.8% (active)
3 | C[C@@H]1O[C@@H](O[C@@H]2C[C@H](c3ccc4c(c3O)C(=O)C3=C(C4=O)[C@@]4(O)C(=O)C[C@](C)(O)C[C@@]4(O)C=C3)O[C@H](C)[C@H]2O)C[C@H](O)[C@@H]1O | 113% (inactive)
4 | COc1cccc2c(N=NC(=O)c3ccc(S(N)(=O)=O)cc3)c(O)[nH]c12 | 112% (inactive)
5 | COc1cccc(OC)c1Oc1c(-c2nc3ccccc3s2)c(C)nn1-c1ccccc1 | 106% (inactive)
6 | CCNC(=O)Oc1ccc(/C(=C(/C)Cc2ccc(OC)cc2)c2ccc(OCCN3CCCC3)cc2)cc1 | 66.1% (inactive)
7 | COc1cc(Nc2c3ccc(Cl)cc3nc3ccc(OC)cc23)c2ncccc2c1 | 50% (inactive)
8 | CCOC(=O)c1c2c(n3c1NCC3)-c1ccccc1C2=O | 103% (inactive)
9 | CCOC(=O)C(=Cc1cccc(C#N)c1)C(=O)OCC | 50.3% (inactive)
10 | COC1=CC(c2ccc[nH]2)=N/C1=C\c1[nH]c(C)c(CC(=O)OCc2ccccc2)c1C | -18.2% (active)
11 | O=c1[nH]cnc2c1C(c1ccc(Br)cc1)c1sc3c(F)cccc3c1O2 (stereo not given) | 105% (inactive)
12 | N=c1c2c(=N)n3c(nc2nc2n1-c1ccccc1Sc1ccccc1-2)sc1cc(Cl)ccc13 | 25% (inactive)
13 | O=C(CN1C(=O)NC2NC(=O)NC21)N/N=C/c1ccc(Cl)cc1Cl (stereo not given) | 109% (inactive)
14 | Cc1ccc(C)c(-n2c(-c3ccc(Br)cc3)csc2=NC(=O)c2ccccc2F)c1 | 96.6% (inactive)
15 | COc1ccc(/C=C/C(=O)c2ccc(NC(=O)CSc3nnc(-c4cc(-c5ccccc5)nc5ccccc45)n3-c3ccccc3)cc2)cc1 | 98.4% (inactive)
16 | COc1ccc(C/C(C)=C(\c2ccc(O)cc2)c2ccc(OCCN3CCCC3)cc2)cc1 | 97% (inactive)
17 | C=CC(=O)N1CCN(c2ccc3cccc(NC(=O)c4cnc(C)cn4)c3n2)CC1 | 68% (inactive)
18 | Cn1cc(C(=O)c2nc(-c3c[nH]c4ccc(Br)cc34)no2)c2cc(Br)ccc21 | 92% (inactive)
19 | COc1ccc2nc(Cl)c(/C=C/C(=O)c3ccc(NC(=O)CSc4nnc(-c5ccc(Cl)c(Cl)c5)n4-c4ccccc4)cc3)cc2c1 | 107% (inactive)
20 | Cc1ncc(C(=O)Nc2ccc(CN3CCN(C)CC3)c(C(F)(F)F)c2)cc1C#Cc1cnc(N)c2cnccc12 | -0.469% (active)

Row | Compound | growth
21 | CCOC(=O)N1CCN(S(=O)(=O)c2oc(-c3ccc(Cl)cc3)nc2C#N)CC1 | 105% (inactive)
22 | CCCCCCOC(=O)CC1=C(C)/C(=C/c2[nH]c(-c3ccc[nH]3)cc2OC)N=C1C | -64.9% (active)
23 | CCCCCCCC/C=C\CCCCCCCCOc1ccc(CC(=O)NCC[N+](C)(C)C)cc1 | 91.7% (inactive)
24 | CC(/C=C1\SC(=S)N(CC(=O)NC(Cc2c[nH]c3ccccc23)C(=O)O)C1=O)=C\c1ccccc1 (stereo not given) | 105% (inactive)
25 | CCSC1=CC(=O)c2ccccc2C1=O | 36.7% (inactive)
26 | O=C(CSc1nc2ccc([N+](=O)[O-])cc2[nH]1)Nc1cccc([N+](=O)[O-])c1 | 55.7% (inactive)
27 | COc1ccc(NC(=O)c2cccc(C3CCc4c(cc(OC)c(OC)c4OC)O3)c2)cc1 (stereo not given) | 47% (inactive)
28 | C=C1C(=O)O[C@H]2[C@H]1CC/C(COC(=O)NCc1ccc(Cn3c(=O)sn(-c4ccc(OC)cc4)c3=O)cc1)=C\CC[C@@]1(C)O[C@@H]21 | 71% (inactive)
29 | C=C1C(=O)O[C@H]2[C@H]1CC/C(COC(=O)/C=C\C(=O)NCc1ccc(Cn3c(=O)sn(-c4ccccc4)c3=O)cc1)=C\CC[C@@]1(C)O[C@@H]21 | 94.4% (inactive)
30 | N#Cc1nc(-c2ccc(F)cc2)oc1S(=O)(=O)N1CCN(c2ccc(F)cc2)CC1 | 104% (inactive)
31 | COc1cc(-c2nc(NC(C)=O)sc2-c2ccnc(NCCNS(=O)(=O)c3ccccc3)n2)ccc1Cl | 35.6% (inactive)
32 | CCN(CC)CCOc1ccc(Nc2ncc3cc(-c4ccc(O)cc4)c(=O)n(C)c3n2)cc1 | 55.7% (inactive)
33 | O=C1NC(=C(Cl)Cl)/C(=N/S(=O)(=O)N2CCCCC2)N1 | -32.7% (active)
34 | Cc1c2cnccc2c(C)c2c1c1cc(C3OCCCO3)ccc1n2C | -29.6% (active)
35 | O=C1/C(=C/c2ccc(C(F)(F)F)cc2)COc2ccc(O)c(O)c21 | 72.1% (inactive)
36 | CCn1cc(C(=O)N/N=C/c2ccc(Br)cc2)c(=O)c2cc(F)c(N3CCNC(C)C3)c(F)c21 (stereo not given) | 91.2% (inactive)
37 | O=C(OC[C@@H]1CO1)c1cccc2c(=O)c3ccccc3[nH]c12 | -62.6% (active)
38 | CCCCCCCCNc1cc2c3c(c1)CCCN3CCC2 | 48.9% (inactive)
39 | CC(C)c1ccc(-n2c(=S)[nH]c3sc4c(c3c2=O)CCC(=O)C4)cc1 | 75.7% (inactive)
40 | C=C1C(=O)O[C@H]2[C@H]1CC/C(COC(=O)NCCCCCCCCNC(=O)OC/C1=C/CC[C@@]3(C)O[C@H]3[C@H]3OC(=O)C(=C)[C@@H]3CC1)=C\CC[C@@]1(C)O[C@@H]21 | -75.3% (active)
